In all, about 59,000 sequences were measured (the read-out: median about -0.00055, lowest 2% from about -2 on). This is one part of a sample in which the lowest values are shown more often than they occur.
assay: Identification of proteins required for the processing of the EWS-FLI1 nascent transcript; details: TC32 Ewing sarcoma NR0B1-luc vs CMV-luc (EWS-FLI1 target promoter against control promoter), 48 h; screened at 20 nM (by protocol);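 note: robust z of luciferase light less the median z of siRNAs with the same seed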
Protocol: Ewing sarcoma (ES) cells depend on the EWS-FLI1 fusion transcription factor for cell survival. Using an assay of EWS-FLI1 activity and genome-wide siRNA screening we have identified proteins required for the processing of the EWS-FLI1 nascent transcript. Parallel genome-wide siRNA-mediated RNAi screens were conducted in Ewing sarcoma TC32 cell lines expressing a luciferase (luc) reporter protein driven by either the promoter of the EWS-FLI1 target gene NR0B1 (TC32-NR0B1-luc) or the CMV promoter (TC32-CMV-luc). Luciferase activity was assessed 48 hours post siRNA-transfection.
Twenty microl of serum-free media containing Lipofectamine RNAiMax (0.05 microl) was added to wells containing siRNA (0.8 pmol). Lipid and siRNA were allowed to complex for 45 min at ambient temperature before addition of 600 cells in RPMI-1640, 20% FBS to yield final transfection mixtures containing 20 nM siRNA in RPMI-1640, 10% FBS. Luciferase expression was measured using OneGlo (Promega, Madison, WI). The genome-wide screening campaign was conducted using Ambion's human genome library version 4.1 (Ambion, Austin TX). This library targets approximately 21000 human genes, three siRNAs per gene. Each siRNA is arrayed in an individual well of a 384-well plate. Parallel transfections were conducted in TC32-NR0B1-luc and TC32-CMV-luc cell lines and luciferase expression (OneGlo, Promega) was assayed 48 h later on a PerkinElmer Envision 2104 Multilabel plate reader (PerkinElmer, Waltham, MA). Qiagen's AllStars Negative control was incorporated on all screening plates for normalization (16 wells per plate). Qiagen, Germantown, MDsiGL4 was incorporated as a positive transfection control (16 wells per plate) on all plates. […] The raw luciferase data for the NR0B1- and CMV-luc screens were normalized and z-score-MAD transformed using standard methods (Chung et al., 2008). The miRNA-like seed sequence of every siRNA was determined and the median z-score for all siRNA sequences with the same seed sequence was calculated. This z-score was subtracted from the z-score associated with each siRNA with that seed sequence to generate a seed-adjusted z-score value (Z) that was used when the results for the three siRNAs corresponding to each gene were compared (Marine et al., 2012)

| Sequence | seed-corrected z-score |
| --- | --- |
| UCAUUGACAUUGGUCACGG against CYP27C1 | -0.22 |
| AAGGGUAUCUGAGUCCUUG against RC3H2 | -0.0262 |
| UUCCAUGUAACCGUCGUUC against SHE | -0.285 |
| AGUUUAUACAUUCUUUUCC against SPTLC1 | -0.145 |
| UAAAUGACAUGCAGGAUUG against C17orf102 | -0.0252 |
| UCUGUGUCCACAGAGCCGU against GPR78 | -2.26 |
| UUGAUAUUUGUGAAUCUCC against FERMT1 | -0.474 |
| UGUAUAACCUGGCUCUCUG against FAM45BP | -0.888 |
| ACCUUGAUGGUUUUUGAUG against LOC649294 | 0.0918 |
| UAGUUGUCGGUAUCUGUCC against CSPP1 | -2.38 |
| UAGAGAGACAGGGUGCAGG against C1orf162 | -2.87 |
| UCGUUUCAAAGGGCUGUGG against SAMD4A | -2.94 |
| UUUCUAACAUAGGAUGCCG against PRKAR1A | -0.515 |
| AAUGGUAGAACAUCCCUGC against RIN2 | -0.24 |
| AAUGUUGUCAUAGCCGAUG against PSTPIP2 | -0.92 |
| UUCUGCCCAAGUACAAUGG against C16orf52 | -2.07 |
| UUCAUAUAUACUCUGAUUC against C1DP3 | 0.587 |
| UGAAGAGUAAGCUCAAACC against ASIC5 | -3.53 |
| UUCACUGAUCUGAAAGUUG against NAA10 | 0.839 |
| UUACUAACAUCUUCUCGUC against PKN2 | 0.115 |
| UUGCCUAUCUGGUUGAUGG against MATN1 | -0.472 |
| UCAGGUAGAACACUUUGCU against YWHAG | 0.113 |
| UCUGAAACAAUCCUCACUC against LINC00598 | -0.139 |

| Sequence | seed-corrected z-score |
| --- | --- |
| UCUUGACUGACUUUCUUCU against FAM173B | -2.2 |
| AGACCUUAUACAGAGCUGC against CAPG | 0.432 |
| AUUGGAUCAGUGGAGCUCU against SPANXN4 | 0.397 |
| UCUGGGUACAAUCUGGUGU against CHCHD10 | -2.26 |
| UCCAGUAGUAGUCUUCCAG against MAF | -2.92 |
| AAUCUUCUUGUCCUGACUC against PHPT1 | -0.987 |
| UUCUCAAACACCUUCUUCC against QTRT1 | -0.0367 |
| UCUCUGUAUGUGACUGUGA against SNRPD3 | -2.85 |
| UAUAUGACACCUGCUGUGG against NGFR | -1.33 |
| UUACCUAUCCCUGAGACAC against MICAL2 | 0.383 |
| UGAGCAUCCAUGCUGGGUA against ZNF688 | 0.0175 |
| UUUAUAGUUGGUUAGGUUC against EPB42 | -0.0918 |
| UAGCUGUCCGUGAAGAUCC against ADCYAP1 | 0.344 |
| UCCUCAUGUAUUUUGGUCC against ELOVL5 | -0.118 |
| UAGUUUAACCUUGUCAUCC against CASC4 | -0.368 |
| UGGAGUUCUUAUAAAAUGC against C15orf43 | -0.277 |
| AAGAUAAUAAAAACGUAGG against SLC2A14 | 0.0262 |
| UUUCGUGUUGCCGUAUUUC against GEMIN5 | 0.131 |
| UAAGUUCACUGUUCCAUAU against EDEM2 | 0.761 |
| UCAUAAGUCAGGGUAUGCC against MPTX1 | -3.31 |
| AAGAGUAAUAGGCAAUUUC against SLC19A2 | -0.574 |
| AUCUGGUUUACGGUUAUUC against MEF2C | -2.53 |
| UGAUGUACUGUGGAAGGUC against MAST3 | -1.59 |

| Sequence | seed-corrected z-score |
| --- | --- |
| UAUUGUCCAAAUGCUCAGG against SALL1 | -0.159 |
| UUAGGGUCAGGAGCAGACA against CYP2F1 | -0.167 |
| UCUUUGCAAAGGGUAUGCC against IL17RE | -2.02 |
| UUGGAAAGCAGUGUCUCUG against KRTAP8-1 | -0.147 |
| UUUGAUUCCAUGUAGCUGU against MTCP1 | 0.871 |
| AAAGUUGCGGAAGCUGAUG against LRP3 | -2.42 |
| UUAGCUGCUAGAAACAAGG against CCNT1 | -2.99 |
| UAACUUGAUAACAGGUGCC against OR10T2 | -5.77 |
| UGUUUUGCCGUCGAGGUGC against LOC642620 | 0.782 |
| UCUCUGUACCCAACUCCGC against ZNF212 | -0.31 |
| UACUCGAAGAUUUCCGUCC against SEC16B | -0.242 |
| UCAUGAAUUGUGGCAGGCA against LINC00598 | 0.856 |
| UUCGAACUAAGGCACGAGC against ABCB5 | -0.392 |
| UUAGCAUCCACGAUACCAC against CFAP47 | 0.706 |
| UUUGAAAUUUGUCAGGUCU against PQLC2L | -0.634 |
| UCAUAGUCCAUUCAGAGUU against CEACAM19 | 0.0695 |
| ACAUCAACCACUACAGUGC against PCDHB7 | -0.314 |
| UCCAGAUUCAAAAUGUCUU against NKX2-3 | 0.184 |
| UGCAGUGGACCAUUUAUGC against SUN5 | -1.1 |
| AUCUGGUUCAUUACAGUAG against BSDC1 | -2.55 |
| UCAGAGACCAGCUGUUUCU against IGSF23 | -0.0662 |
| AUCCAGUUAAUUCCAGAUG against NUDT1 | -3.9 |
| UUCGUUAUCUAUUUCCACC against CASC5 | -1.38 |

| Sequence | seed-corrected z-score |
| --- | --- |
| AAAUAAUCCUGUCUACUCC against BOD1 | 0.629 |
| UUCGUUAGGUUUCCUUUCG against HIVEP2 | -0.393 |
| AAAGCAGUUGGAACCGUUG against KRTAP24-1 | 0.448 |
| AUAAUACCAACUCAAAUGC against FRRS1L | 1.1 |
| AGUGGGAUAAGGGCUCUGA against TMEM132A | -5.72 |
| UUAGAUUUCUCCCUCGGUG against ZNF136 | -0.576 |
| UCAGCAUCAACAUAAUGCG against TAS2R40 | -1.07 |
| ACCGUUACAUAUUCUAUCC against SUPT6H | -4.84 |
| ACAUAUAGUAUCAUUAUGG against SLC35D2 | 0.0309 |
| ACAGCUAUAAAGGUGAUCC against MTMR1 | -2.56 |
| UUCUCCUUCACAUACCGGC against CLK3 | 0.176 |
| UUUCUGCUUGUAUCUGCCC against C1QC | -2 |
| UACCGAUUGUGAAUGAACC against NHS | -17 |
| UUUACUGGGAUAGUUAAUC against C2CD4A | 1.08 |
| UUGCGCUCUAGUUCCAGGC against PRPH | -0.44 |
| UAUGGGAGUGUCAAUAAUC against PDHB | -0.681 |
| UCUCGAUUUAGCUUAGGCC against SKP2 | -0.249 |
| AUCUGCAUAAUGCACAUUC against SLC15A5 | -2.92 |
| UUUUGAUUGAGAGGAUCGU against MBD2 | 0.911 |
| UAUGCUCUCUGAUCGAAUG against ATG16L1 | 0.136 |
| UAUGCAGUCUGGGUAACCC against C10orf11 | 0.746 |
| UCAGGAUAAAGAUUGUCGC against KDM4A | 1.62 |
| UCUCGAUGAAGUCAAACAG against COPG1 | -2.97 |

| Sequence | seed-corrected z-score |
| --- | --- |
| AUAGAAUCGAUGGAAGUCC against CAMK2A | 0.247 |
| AUAGUUGCAGGAAACUUCU against LOC441907 | -2.67 |
| UUACUAGCUCCGGUGGCAC against KCNK4 | -0.0516 |
| UUAUCUUGCAGCAAAGCAC against LYZ | -1.35 |
| UCCGUUAUUAGCAUCUGCC against 6-Mar | -0.0888 |
| UCCAUGACGAAGCUGUUCU against SUV39H1 | 0.0817 |
| ACAAUGUAUACUGUAGUCC against CDHR2 | 0.247 |
| AUGGAUCCAAUUUGAGUUU against NR2F2-AS1 | 1.74 |
| UUUAGCAACAGAGUCCACC against MAP2K6 | 0.538 |
| AUAGGGUAUAGCUCCAGUC against CIART | 1.2 |
| UCUGGUGGGACUGGUGUUG against ZNF574 | -3.85 |
| UGUGGAUGCGGCGAUGUUC against ZNF574 | 0.836 |
| UCUCUUUAAAGACUCCUCC against LPO | 0.133 |
| AUCGGCAUUAAGAAUGUAG against EIF3L | -0.237 |
| UAUUGUAAGAAAACCCUUG against GNA13 | 1.07 |
| UGAGUCAUCCACGCAGUUC against PSCA | 0.371 |
| AAAGGACUGAUGUCUAACC against DHX15 | 0.0405 |
| UCUUCAAUAAUGAUCUCCU against MRI1 | 0.722 |
| UUUGCAAUUGAGGUGAGGC against ANP32D | -0.262 |
| UCAUAGUCCACGAGUUUCC against BIN2 | 0.142 |
| UUUUUGGUCACCGGUUGCC against GRK5 | -0.48 |
| AAUGUUCCUAUUUAUUUCG against RNF214 | -0.629 |
| UGUCGUUCAAGGGUCUUCC against IFNE | -0.372 |

| Sequence | seed-corrected z-score |
| --- | --- |
| AAUAAGACUCCUAAAAUCC against OR2A25 | -2.04 |
| UAUUAGGUCUUAUUUAUUC against NXNL2 | 0.499 |
| UUCUUAGCUCCCACGAUCC against ZNF512 | 0.51 |
| UGCAGUACCAGGUUCAGGG against DOK1 | 0.361 |
| UAUUGACCAAGAUCACAUG against FASTKD2 | 0.878 |
| UGCUGAAUAGGUCCAAUCC against HERPUD1 | -1.46 |
| UUACACUUCAUUUCCAGAG against WNT11 | 1.06 |
| AUGCGGUUCAGGAACUUGG against SBNO2 | -2.46 |
| UGCUGAACUAGGGAAGUGC against MAGIX | -0.0881 |
| UUCUUUCACGCUUAGUUUC against LOC729978 | 0.995 |
| UCUUCGAAAGUGACCAGCA against INTS6 | -0.292 |
| UUUCGUAUUCUGAGGACCG against DLGAP5 | 0.243 |
| UUCGGCUUCACUGUUAUCC against TNR | -2.16 |
| UCUGUUCAAUACUUAAACC against PRUNE2 | -0.544 |
| UUCCUUCUCGUCGUCGUAG against SERPINH1 | -0.218 |
| UCUUCUAUCUUGCACAUUG against NLRP9 | 0.587 |
| UGAUGAUUAUCUUUGAAUG against IGFBP3 | 0.761 |
| UUCAAUUCUACUGAUCAUC against CSNK1A1 | 0.146 |
